TDP1 cell noCPT – qHTS for Inhibitors of human tyrosyl-DNA phosphodiesterase 1 (TDP1): qHTS in cells in absence of CPT | DT40 Tdp1-/- hTDP1 cells, no CPT, ATP luminescence, 48 h | Potency, µM (top dose mostly 46.2 µM), without a hit: at the top dose activity change, negative = growth inhibition, actives largely listed as inhibitors | 15% of 420,000 active; note: potency is the fitted concentration of half-maximal effect; nearly all actives have a fitted effect of over 55% in size
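Stably hTDP1-transfected Tdp1-null chicken DT40 cells were treated with library compounds minus camptothecin and grown for at least 48 hr at 37 °C, after which cellular ATP was quantified by luminescence.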
HT1080NT lethal – qHTS for induction of synthetic lethality in tumor cells producing 2HG: qHTS for the HT-1080-NT fibrosarcoma cell line. HT-1080-NT fibrosarcoma viability, CellTiter-Glo ATP luminescence, 48 h. Potency, µM (doses to about 46.1 µM), for inactives: top-dose activity, negative = less viability, actives largely listed as cytotoxic. 1.6% of 360,000 active. AID 686970, 2013;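 note: NT is the 2HG producing partner of a matched IDH1 knockdown line; potency is the fitted concentration of half-maximal effect; 0% = DMSO-treated cells and -100% = media-only wells without cells; nearly all actives have a fitted effect of over 55% in size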
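Fibrosarcoma NT cells, 750 per well in 5% FBS RPMI, were exposed to compound for 48 hours. Viability: CellTiter-Glo luminescence.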
DT40 TDP1 CPT – qHTS for Inhibitors of human tyrosyl-DNA phosphodiesterase 1 (TDP1): qHTS in cells in presence of CPT | chicken DT40 Tdp1-/-;hTDP1 cells + 20 nM CPT, ATP luminescence, 48 h | Potency, µM (series often up to 46.2 µM), without a hit: at the highest dose activity change, negative = growth inhibition, usual class: inhibitors | 12% of 420,000 active; note: potency is the fitted concentration of half-maximal effect; nearly all actives have a fitted effect of over 55% in size
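Chicken DT40 Tdp1-/- cells complemented with human TDP1, 400 cells/well, exposed to compounds plus 20 nM camptothecin for at least 48 h at 37 C; viability read as ATP content by CellTiter-Glo luminescence.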
ELG1 DNA repair – qHTS screen for small molecules that inhibit ELG1-dependent DNA repair in human embryonic kidney (HEK293T) cells expressing luciferase-tagged ELG1. HEK293T ELG1-luciferase reporter, luminescence, 16 h; DNA damage induced by 5-fluorouridine. Potency, µM (doses to about 46.1 µM), inactives show at the top dose activity change, negative = inhibition, most hits filed as inhibitors. 2.3% of 330,000 active; note: potency is the fitted concentration of half-maximal effect; nearly all actives have a fitted effect of over 55% in size
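Luminescence from the luciferase reporter, measured 30 min after ONE-Glo reagent at room temperature, was the read-out. Beforehand, 2,000 cells per well were exposed for 16 hr at 37 °C to 5-fluorouridine together with compound or vehicle.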
IL1B secr inh – qHTS for Inhibitors of Inflammasome Signaling: IL-1-beta AlphaLISA Primary Screen; THP-1 LPS/ATP IL-1B secretion, AlphaLISA, 16 h; stronger effect = lower value; activity change, % at 57.5 µM; 4.7% of 360,000 active; AID 743279, 2014; in the data active = activity change below about -50%; inconclusive = mostly about -30% to -49%
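Secreted IL-1B measured by AlphaLISA bead assay after 16 h compound exposure of THP-1 cells; compounds (final up to 57.5 uM) added 1 h before LPS (250 ng/mL) and ATP (1.25 mM) stimulation; lower signal means less secretion.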
HT1080 IDH1KD tx – qHTS for induction of synthetic lethality in tumor cells producing 2HG: qHTS for the HT-1080-IDH1KD cell line; Potency, µM (titrated, usually from 46.1 µM), inactives show at the highest dose activity, negative = toxicity, usual class: cytotoxic; HT-1080 IDH1 knockdown viability, ATP luminescence, 48 h; 2% of 360,000 active;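 note: potency is the fitted concentration of half-maximal effect; 0% = DMSO wells and -100% = cell-free medium wells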
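Luminescent ATP read-out (CellTiter-Glo, 10 min at room temperature) after 48 h compound exposure at 37 °C gave viability of IDH1-knockdown HT-1080 cells. Activity was normalised to DMSO and cell-free wells, then fitted as concentration-response curves.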
Starred values were filed as active, the others as inactive; [ ] = another dose, or the depositor's remark. A selection: hits, their analogues and other compounds. The true share with any hit is near 19%. Unless noted, calls come from the whole dose curve; as a rule, active = well fitted curve in the direction sought with a large enough effect; inconclusive = small, poorly fitted or top-dose-only effect, or another doubt; inactive = no such curve, though single readings can be large; an effect the other way counts as inactive or inconclusive. Unless noted, % is set by controls: 0 for no effect and ±100 for the full control effect.

Screening COc1cccc(C(NC(C)=O)c2nc(-c3ccccc3)cs2)c1 (stereo not given) returned TDP1 cell noCPT inconclusive, HT1080NT lethal 9%, DT40 TDP1 CPT inconclusive, IL1B secr inh -15 and HT1080 IDH1KD tx 0%.
`CSCCC(NS(=O)(=O)c1ccc2c(c1)oc(=O)n2C)C(=O)N1CCN(c2cc(Cl)ccc2C)CC1` (stereo not given) gave TDP1 cell noCPT 15µM* and DT40 TDP1 CPT inconclusive.
Screening CCn1c(SCC(=O)Nc2cc(C(C)(C)C)nn2-c2ccccc2)nnc1-c1cccs1 returned TDP1 cell noCPT inconclusive, HT1080NT lethal -4%, DT40 TDP1 CPT -29%, ELG1 DNA repair inconclusive, IL1B secr inh -83* and HT1080 IDH1KD tx -8%.
For CC1(C(=O)NS(=O)(=O)c2ccc(F)cc2F)CCN1C(=O)c1ccccc1CCc1ccccc1 (stereo not given) the results were TDP1 cell noCPT inconclusive, HT1080NT lethal -2%, DT40 TDP1 CPT inconclusive, IL1B secr inh 23 and HT1080 IDH1KD tx -10%.
`COCCCNC(=O)C[C@@H]1C[C@@]2(C(=O)OC)CCCCC=C2N(Cc2ccco2)C1=O` gave TDP1 cell noCPT 0%, HT1080NT lethal 2%, DT40 TDP1 CPT 1%, IL1B secr inh 10 and HT1080 IDH1KD tx 7%.
`Cc1ccc(F)cc1-c1cc2nc(NCCCN(C)C)n(C)c(=O)c2s1` gave TDP1 cell noCPT 16µM*, HT1080NT lethal 21µM*, DT40 TDP1 CPT 23µM*, IL1B secr inh -8 and HT1080 IDH1KD tx 15µM*.
`CCCNC(=O)OC[C@H]1O[C@H](CCO/N=C(\C)CCN2CCc3nc(-c4ccccc4)c(-c4ccccc4)cc3C2)C=C[C@@H]1Oc1ccc(OC)cc1` gave ELG1 DNA repair 6.5µM*.
`NC(=O)c1nsc(C(=O)N(c2ccccc2)C(C(=O)NCC2CCCO2)c2ccc(F)cc2)c1N` (stereo not given) gave TDP1 cell noCPT inconclusive, HT1080NT lethal -15%, DT40 TDP1 CPT inconclusive, ELG1 DNA repair -20%, IL1B secr inh -13 and HT1080 IDH1KD tx -3%.
Screening CCc1ccc(Cn2ncc3c(C(=O)O)cc(C)nc32)cc1 returned TDP1 cell noCPT -4%, HT1080NT lethal -8%, DT40 TDP1 CPT -13%, IL1B secr inh 15 and HT1080 IDH1KD tx -11%.
Cc1ccc(NC(=O)c2cccc(C(F)(F)F)c2)cc1NC(=O)c1[nH]cnc1C(N)=O was read as TDP1 cell noCPT -27%, HT1080NT lethal 1%, DT40 TDP1 CPT 11%, ELG1 DNA repair -9%, IL1B secr inh 78 and HT1080 IDH1KD tx 1%.
CC(C)(O)C#Cc1ccc(CN2CCCC(CO)(Cc3cccc(Cl)c3)C2)cc1 (stereo not given) was read as TDP1 cell noCPT 15µM*, HT1080NT lethal -24%, DT40 TDP1 CPT 15µM*, ELG1 DNA repair -8%, IL1B secr inh -3 and HT1080 IDH1KD tx -24%.
Screening COc1cccc(N2CCN(c3c(C#N)c(C(F)(F)F)nn3C)CC2)c1 returned TDP1 cell noCPT 8.2µM*, HT1080NT lethal -12%, DT40 TDP1 CPT 23µM*, ELG1 DNA repair 15µM*, IL1B secr inh -51* and HT1080 IDH1KD tx -17%.
For COc1ccc(CCNC(=O)c2c(O)c3ccccc3[nH]c2=O)cc1 the results were TDP1 cell noCPT -8%, HT1080NT lethal -1%, DT40 TDP1 CPT -19%, ELG1 DNA repair -9%, IL1B secr inh 14 and HT1080 IDH1KD tx 1%.
For COC(=O)[C@]12CCCCC=C1N(Cc1cccc3ccccc13)C(=O)[C@H](CC(=O)NCC1CCCCC1)C2 the results were TDP1 cell noCPT 18µM*, HT1080NT lethal 15%, DT40 TDP1 CPT inconclusive, IL1B secr inh -15 and HT1080 IDH1KD tx 12%.
Cc1nc2c(-c3ccc(F)cc3)c(C)nn2c(C)c1CCC(=O)Nc1ccccc1F was read as TDP1 cell noCPT -18%, HT1080NT lethal -1%, DT40 TDP1 CPT inconclusive, ELG1 DNA repair inconclusive, IL1B secr inh -23 and HT1080 IDH1KD tx 5%.
For COc1ccc(NC(=O)COC(=O)C23CC4CC(CC(O)(C4)C2)C3)cc1Cl the results were TDP1 cell noCPT inconclusive, HT1080NT lethal 0%, DT40 TDP1 CPT inconclusive, ELG1 DNA repair inconclusive, IL1B secr inh -2 and HT1080 IDH1KD tx 0%.
COc1ccc(-c2ccc3[nH]c4c(c3c2)CCN2C[C@@H]([C@H](C)OC(=O)Nc3cc(Cl)cc(Cl)c3)[C@@H](N(C)C(=O)Nc3cc(Cl)cc(Cl)c3)C[C@@H]42)cc1 was read as TDP1 cell noCPT inconclusive, HT1080NT lethal -19%, DT40 TDP1 CPT inconclusive, IL1B secr inh -18 and HT1080 IDH1KD tx -4%.
Cc1cccc(N2CCN(C(=O)c3cnn(-c4ccccc4)c3C3CCN(C(=O)OC(C)(C)C)CC3)CC2)c1C was read as TDP1 cell noCPT 16µM* and DT40 TDP1 CPT inconclusive.
For COc1ccc(Cl)cc1NC(=O)c1noc2c1CCc1ccccc1-2 the results were TDP1 cell noCPT -5% and DT40 TDP1 CPT -13%.
Screening O=C(NCCN1C(=O)S/C(=C\c2cccnc2)C1=O)c1cc(S(=O)(=O)N2CCOCC2)ccc1F returned TDP1 cell noCPT 18µM*, HT1080NT lethal 0%, DT40 TDP1 CPT inconclusive, ELG1 DNA repair inconclusive, IL1B secr inh 0 and HT1080 IDH1KD tx -4%.
COC(=O)c1cn([C@@H]2C[C@@H](C(=O)N3CCCCCC3)N(Cc3cc4ccccc4s3)C2)nn1 was read as TDP1 cell noCPT -27% and DT40 TDP1 CPT -29%.
`Cc1cc(Br)c(OCc2ccc(C(=O)N/N=C3\CC4CC=CC34)cc2)c(Br)c1` (stereo not given) gave TDP1 cell noCPT 15µM*, HT1080NT lethal -25%, DT40 TDP1 CPT -29%, ELG1 DNA repair -16%, IL1B secr inh -9 and HT1080 IDH1KD tx inconclusive.
`Cc1cc(OCC(=O)N(C)Cc2ccccc2)ccc1Cl` gave TDP1 cell noCPT inconclusive, HT1080NT lethal -12%, DT40 TDP1 CPT -9%, ELG1 DNA repair inconclusive, IL1B secr inh -9 and HT1080 IDH1KD tx -15%.
`CC(=O)Nc1ccc(Nc2cc(C)nc3ccccc23)cc1` gave TDP1 cell noCPT -6%, HT1080NT lethal 5%, DT40 TDP1 CPT 18%, IL1B secr inh -23 and HT1080 IDH1KD tx 5%.
`CCN(CC)CCNC(=O)C(=O)Nc1cc2c3c(c1)CCC(=O)N3CCC2` gave TDP1 cell noCPT 10%, HT1080NT lethal 9%, DT40 TDP1 CPT -6%, ELG1 DNA repair inconclusive, IL1B secr inh -62* and HT1080 IDH1KD tx 4%.

Screens as filed in PubChem.
